Measured values: article PMC5540273 (PLoS ONE, 2017)

test system: T1, MST1; details: concentration: 1 μM, replicates: in singlicate; n = 1
T1 construct: gene STK4
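Also: KINOMEscan kinase panel screen.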

Row | Compound | %Inh [%]
1 | Cl.Nc1ncnc2occ(-c3ccc(NC(=O)Nc4cc(C(F)(F)F)ccc4F)cc3)c12 [SB-707548] | 50
2 | Fc1ccc(-c2ncn(CCCN3CCOCC3)c2-c2cccnc2)cc1 [SB-211743] | 12
3 | CCCCCc1nc2c(N)ncnc2n1CCCCC [SKF-97255] | 0
4 | c1ccc(-c2cc(-c3c[nH]nc3-c3ccccn3)ccn2)cc1 [GW576604] | 0
5 | COc1ccc(Nc2nccc(N3CCC(NC(=O)Nc4cccc(C(C)=O)c4)C3)n2)cc1 (centres unmarked) [GSK1379731] | 4
6 | CCc1nc(-c2cccc(C)c2)c(-c2ccnc(NCc3ccccc3)c2)s1 | 4
7 | COC(=O)Nc1nc2cc(Oc3ccc(NC(=O)Nc4cc(F)ccc4F)cc3)ccc2[nH]1.Cl [GW701424] | 0
8 | CN1c2ccc(CNc3ccc(F)cc3)cc2-c2c(cnn2C)S1(=O)=O | 0
9 | O=C(NCCCN1CCOCC1)c1cccc(Nc2nccc(Nc3ccc(Oc4ccccc4)cc3)n2)c1 [GW663929] | 0
10 | N#Cc1c(N2CCOCC2)sc(-c2ccn[nH]2)c1-c1ccc(Cl)cc1 | 21
11 | O=C1Cc2cc(Nc3nc(NCc4cccc(S(=O)(=O)C(F)(F)F)c4)ncc3C(F)(F)F)ccc2N1 | 14
12 | [2H]C([2H])(c1cccc(C(F)(F)F)c1C)n1ccn2c(=O)nc(N3CCOCC3)cc12 [GSK2336394] | 2
13 | COc1cc2c(cc1OCCN1CCN(C)CC1)ncc1c3ccc(C#N)cc3[nH]c21 | 0
14 | O=c1cc(N2CCOCC2)nc2n(Cc3cccc(C(F)(F)F)c3)ccn12 [GSK2297543] | 10
15 | Nc1nccc(-c2c(-c3ccc(F)cc3)ncn2C2CCN(CC(F)(F)F)CC2)n1 [SB-236560] | 96.9
16 | CN(C(=O)c1ccc(-c2cc(-c3c[nH]nc3-c3ccccn3)ccn2)cc1)C1CCOCC1 [GW810083] | 8
17 | NCC(NC(=O)c1cc(-c2cn[nH]c2)c(-c2ccnc3[nH]ccc23)s1)c1ccccc1.O=C(O)C(F)(F)F.O=C(O)C(F)(F)F (centres unmarked) [GSK1325775] | 0

Row | Compound | %Inh [%]
18 | COCCNC(=O)c1ccc(-c2cc(C(=O)NC3CC3)cc(F)c2C)cc1 [GW868318] | 17
19 | Fc1ccc(-c2nn3c(OCC(F)(F)F)cccc3c2-c2ccncc2)cc1 [GW514784] | 0
20 | C[C@@H](Oc1cc(-n2cnc3ccc(NC(=O)NC(C)(C)C)cc32)sc1C(N)=O)c1ccccc1Cl [GSK346294] | 12
21 | Cl.Oc1cccc(Nc2ccnc3cc(-c4ccncc4)ccc23)c1 [GW494601] | 0
22 | Cc1cn2c(=O)cc(N3CCOCC3)nc2n1Cc1cccc(Cl)c1Cl [GSK2334006] | 14
23 | Cc1cccc(-c2nc(-c3ccc(S(C)(=O)=O)cc3)sc2-c2ccncc2)c1 | 5
24 | Cc1cccc(-c2nc(Nc3ccc4ncsc4c3)c3ccccc3n2)n1 [GW867588] | 18
25 | NS(=O)(=O)c1cccc(-c2ccc3ncc(N4CCOCC4)nc3c2)c1 [GSK1535721] | 0
26 | O=c1cc(N2CCOCC2)nc2n(Cc3cccc4ccccc34)ccn12 [GSK2333389] | 0
27 | CN1c2ccc(NCc3ccc(F)cc3)cc2-c2c(cnn2C)S1(=O)=O | 0
28 | O=c1cc(N2CCOCC2)nc2n(Cc3cccc(Cl)c3Cl)c(C3CC3)nn12 [GSK2358994] | 0
29 | CSc1ccc(-c2cc3ncnc(SCC(=O)O)c3s2)cc1 | 13
30 | Cc1nnc(-c2ccc(C)c(-c3ccc(C(=O)Nc4ccc(NS(C)(=O)=O)cc4)cc3)c2)o1 [GW702865] | 6
31 | Cc1nnc(-c2ccc3occ(-c4ccc(C(C)O)cc4)c3c2)o1 (centres unmarked) | 0
32 | O=C(Nc1cccc(-c2nn3ncccc3c2-c2ccnc(Nc3cccc(C(F)(F)F)c3)n2)c1)c1c(F)cccc1F [GSK299495] | 9
33 | Cc1ccc(C(=O)NCC(N)=O)cc1-n1c(C)cc(OCc2ccc(F)cc2F)c(Br)c1=O | 13

test system: T2, MST2; details: concentration: 1 μM, replicates: in singlicate; n = 1
T2 construct: gene STK3

Row | Compound | %Inh [%]
34 | Cl.Nc1ncnc2occ(-c3ccc(NC(=O)Nc4cc(C(F)(F)F)ccc4F)cc3)c12 [SB-707548] | 26
35 | Fc1ccc(-c2ncn(CCCN3CCOCC3)c2-c2cccnc2)cc1 [SB-211743] | 40
36 | CCCCCc1nc2c(N)ncnc2n1CCCCC [SKF-97255] | 0
37 | c1ccc(-c2cc(-c3c[nH]nc3-c3ccccn3)ccn2)cc1 [GW576604] | 0
38 | Cl.Cl.Cl.Fc1ccc(-c2ncn(C3CCNCC3)c2-c2ccnc(Nc3ccccc3)n2)cc1 [SB-238039] | 0
39 | COc1ccc(Nc2nccc(N3CCC(NC(=O)Nc4cccc(C(C)=O)c4)C3)n2)cc1 (centres unmarked) [GSK1379731] | 0
40 | CCc1nc(-c2cccc(C)c2)c(-c2ccnc(NCc3ccccc3)c2)s1 | 0
41 | CC(C)(CN)c1nc(-c2ccc(Cl)c(O)c2)c(-c2ccncc2)[nH]1.O=C(O)C(F)(F)F [SB-477794] | 0
42 | COC(=O)Nc1nc2cc(Oc3ccc(NC(=O)Nc4cc(F)ccc4F)cc3)ccc2[nH]1.Cl [GW701424] | 0
43 | CN1c2ccc(CNc3ccc(F)cc3)cc2-c2c(cnn2C)S1(=O)=O | 0
44 | O=C(NCCCN1CCOCC1)c1cccc(Nc2nccc(Nc3ccc(Oc4ccccc4)cc3)n2)c1 [GW663929] | 34
45 | N#Cc1c(N2CCOCC2)sc(-c2ccn[nH]2)c1-c1ccc(Cl)cc1 | 0
46 | O=C1Cc2cc(Nc3nc(NCc4cccc(S(=O)(=O)C(F)(F)F)c4)ncc3C(F)(F)F)ccc2N1 | 27
47 | [2H]C([2H])(c1cccc(C(F)(F)F)c1C)n1ccn2c(=O)nc(N3CCOCC3)cc12 [GSK2336394] | 0
48 | COc1cc2c(cc1OCCN1CCN(C)CC1)ncc1c3ccc(C#N)cc3[nH]c21 | 30
49 | O=c1cc(N2CCOCC2)nc2n(Cc3cccc(C(F)(F)F)c3)ccn12 [GSK2297543] | 0
50 | Nc1nccc(-c2c(-c3ccc(F)cc3)ncn2C2CCN(CC(F)(F)F)CC2)n1 [SB-236560] | 0
51 | CN(C(=O)c1ccc(-c2cc(-c3c[nH]nc3-c3ccccn3)ccn2)cc1)C1CCOCC1 [GW810083] | 13

Row | Compound | %Inh [%]
52 | NCC(NC(=O)c1cc(-c2cn[nH]c2)c(-c2ccnc3[nH]ccc23)s1)c1ccccc1.O=C(O)C(F)(F)F.O=C(O)C(F)(F)F (centres unmarked) [GSK1325775] | 12
53 | COCCNC(=O)c1ccc(-c2cc(C(=O)NC3CC3)cc(F)c2C)cc1 [GW868318] | 24
54 | Fc1ccc(-c2nn3c(OCC(F)(F)F)cccc3c2-c2ccncc2)cc1 [GW514784] | 0
55 | C[C@@H](Oc1cc(-n2cnc3ccc(NC(=O)NC(C)(C)C)cc32)sc1C(N)=O)c1ccccc1Cl [GSK346294] | 0
56 | Cl.Oc1cccc(Nc2ccnc3cc(-c4ccncc4)ccc23)c1 [GW494601] | 0
57 | Cc1cn2c(=O)cc(N3CCOCC3)nc2n1Cc1cccc(Cl)c1Cl [GSK2334006] | 0
58 | Cc1cccc(-c2nc(-c3ccc(S(C)(=O)=O)cc3)sc2-c2ccncc2)c1 | 0
59 | Cc1cccc(-c2nc(Nc3ccc4ncsc4c3)c3ccccc3n2)n1 [GW867588] | 0
60 | NS(=O)(=O)c1cccc(-c2ccc3ncc(N4CCOCC4)nc3c2)c1 [GSK1535721] | 0
61 | O=c1cc(N2CCOCC2)nc2n(Cc3cccc4ccccc34)ccn12 [GSK2333389] | 9
62 | CN1c2ccc(NCc3ccc(F)cc3)cc2-c2c(cnn2C)S1(=O)=O | 28
63 | O=c1cc(N2CCOCC2)nc2n(Cc3cccc(Cl)c3Cl)c(C3CC3)nn12 [GSK2358994] | 41
64 | CSc1ccc(-c2cc3ncnc(SCC(=O)O)c3s2)cc1 | 20
65 | Cc1nnc(-c2ccc(C)c(-c3ccc(C(=O)Nc4ccc(NS(C)(=O)=O)cc4)cc3)c2)o1 [GW702865] | 0
66 | Cc1nnc(-c2ccc3occ(-c4ccc(C(C)O)cc4)c3c2)o1 (centres unmarked) | 0
67 | O=C(Nc1cccc(-c2nn3ncccc3c2-c2ccnc(Nc3cccc(C(F)(F)F)c3)n2)c1)c1c(F)cccc1F [GSK299495] | 23
68 | Cc1ccc(C(=O)NCC(N)=O)cc1-n1c(C)cc(OCc2ccc(F)cc2F)c(Br)c1=O | 4
